# From PubChem BioAssay (NCI)
# Compounds without any hit were thinned out: in the full panel of roughly 83,000, 20% have a hit.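 Interpretation: 100, growth as untreated; towards 0, rising growth inhibition; 0, no net growth; 0 to -100, cell death. Compounds scoring below 10 were considered active.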 Unmarked numbers belong to inactive results. Calls of active or inactive are those of the source.
# What was measured:
# Assay in all cases: NCI-60 one-dose screen, 48 h (100 = growth as untreated, 0 = no growth, -100 = all killed)
# NCI-H23 lung = settings: 10 µM unless noted
# NCI-H226 lung = settings: 10 µM unless noted
# NCI-H322M lung = settings: 10 µM unless noted
# HOP-92 NSCLC = settings: 10 µM
# NCI-H522 lung = settings: 10 µM
# A549/ATCC NSCLC = settings: 10 µM unless noted
# 786-0 renal = settings: 10 µM unless noted
# COLO 205 colon = settings: 10 µM unless noted
# DU-145 prostate = settings: 10 µM unless noted
# K-562 leukemia = settings: 10 µM unless noted
# MALME-3M melanoma = settings: 10 µM unless noted
# MDA-MB-231 breast = settings: 10 µM unless noted
# RXF 393 renal = settings: 10 µM unless noted
# SF-295 CNS = settings: 10 µM unless noted
# UACC-257 melanoma = settings: 10 µM unless noted
# M14 melanoma = settings: 10 µM unless noted
# SF-268 CNS = settings: 10 µM unless noted
# SF-539 CNS = settings: 10 µM unless noted
Structure (SMILES),growth (NCI-H23 lung),growth (NCI-H226 lung),growth (NCI-H322M lung),growth (HOP-92 NSCLC),growth (NCI-H522 lung),growth (A549/ATCC NSCLC),growth (786-0 renal),growth (COLO 205 colon),growth (DU-145 prostate),growth (K-562 leukemia),growth (MALME-3M melanoma),growth (MDA-MB-231 breast),growth (RXF 393 renal),growth (SF-295 CNS),growth (UACC-257 melanoma),growth (M14 melanoma),growth (SF-268 CNS),growth (SF-539 CNS)
N=C(N)N=Nc1ccc(NN=C(N)N)c2ccccc12,106%,117%,97%,93.7%,87.1%,97.8%,95.3%,111%,113%,103%,146%,101%,142%,106%,105%,75.9%,–,–
C#CCCCCCCC[C@@H]1OC(=O)[C@H]([C@@H](C)CC)NC(=O)[C@H]([C@@H](C)CC)NC(=O)CC(=O)[C@@H]1C,99.8%,89%,99.6%,78.1%,92.5%,105%,101%,112%,106%,96.5%,92.9%,89.9%,104%,98.9%,117%,93.9%,91.9%,97.5%
CC(C)OC(=O)Nn1cnc2ccccc21,98.4%,106%,122%,95.6%,103%,117%,96.7%,130%,103%,96.7%,–,117%,108%,103%,109%,–,120%,95.2%
CCOc1ccc2nc3ccc(Cl)cc3nc2c1,65.4%,81.3%,96.6%,73.9%,76.9%,94.9%,81.1%,114%,92.2%,52.8%,127%,106%,-13% (active),110%,101%,-100% (active),107%,92.7%
CC([C@H]1CC=C2C3CCC4=C[C@@H](N(C)C)CC[C@]4(C)C3CC[C@@]21C)N(C)C (some centres undefined),51.9%,47.9%,83.3%,70.2%,98.2%,72%,-5.65% (active),-65.1% (active),57%,–,83.9%,-6.46% (active),–,-86.8% (active),17.9%,-56.8% (active),2.29% (active),4.25% (active)
CCN(CCO)CCNc1ccc(C)c2sc3cc(OC)ccc3c(=O)c12,79.6%,73.5%,76.1%,55.8%,62.6%,59.4%,66.6%,48.9%,72.2%,20.1%,103%,64.2%,71.4%,73.7%,103%,79.3%,70.1%,77.2%
O=C(Nn1cnc2ccccc21)N1CCCC1,111%,105%,86.7%,74.1%,104%,109%,80.3%,117%,102%,94%,92.2%,94.2%,109%,98.7%,101%,–,117%,91.8%
C[C@H]1C[C@@H](n2cnc3c(N)nccc32)[C@H](O)[C@@H]1O,128%,105%,110%,83.3%,151%,98.6%,95.6%,109%,84%,69.6%,110%,89.9%,7.03% (active),96.5%,89.3%,–,97.9%,67.9%
Cc1c(O)c(N=Nc2ccc(C(=O)O)c(O)c2)c2ccccc2c1O,92.3%,104%,105%,77.7%,100%,78.9%,104%,119%,94.3%,60.6%,97.4%,86.4%,13.3%,116%,95.6%,53.4%,119%,81.7%
